FLuc counter: firefly luciferase modulation, counter-screen for miR-21 project; P08659; purified FLuc, Km substrates, luminescence inhibition; Potency, µM (top dose mostly 57.5 µM), without a hit: at the highest dose activity change, negative = inhibition, hits mostly inhibitors; 360,000 tested, 6.9% active; AID 588342;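 further: plate controls were vehicle for no effect and reference inhibitor for full effect; nearly all actives have a fitted effect of over 55% in size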
Target sequence (P08659 whole entry, looked up): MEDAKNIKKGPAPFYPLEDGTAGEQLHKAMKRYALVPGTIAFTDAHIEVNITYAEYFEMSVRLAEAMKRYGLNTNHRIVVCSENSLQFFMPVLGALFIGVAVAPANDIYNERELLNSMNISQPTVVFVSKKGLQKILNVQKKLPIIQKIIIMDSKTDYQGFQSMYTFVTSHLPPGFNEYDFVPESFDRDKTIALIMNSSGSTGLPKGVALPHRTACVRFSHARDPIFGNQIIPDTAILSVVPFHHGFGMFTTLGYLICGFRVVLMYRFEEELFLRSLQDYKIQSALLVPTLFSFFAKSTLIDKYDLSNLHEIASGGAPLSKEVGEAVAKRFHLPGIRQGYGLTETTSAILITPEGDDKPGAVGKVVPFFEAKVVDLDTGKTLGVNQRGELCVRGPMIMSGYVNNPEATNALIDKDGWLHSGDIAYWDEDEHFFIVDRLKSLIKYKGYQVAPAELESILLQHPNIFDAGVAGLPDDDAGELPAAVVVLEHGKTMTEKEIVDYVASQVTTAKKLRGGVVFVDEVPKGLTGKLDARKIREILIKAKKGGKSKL
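Purified P. pyralis luciferase, 10 nM final, with Km-level 10 uM D-luciferin and 10 uM ATP in 50 mM Tris acetate pH 7.5, 10 mM Mg acetate, 0.01% Tween-20, 0.05% BSA; 6-point qHTS titration about 60 µM downward; luminescence read.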
p53 reactivation: restores transcriptional activity of mutant p53 | Potency, µM (highest dose often 92.2 µM), without a hit: top-dose activity change, positive = activation, actives largely listed as activators | AID 504706 | 320,000 tested, 0.063% active | H1299 p53-A138V BP100-luciferase reporter, luminescence, 24 h; further: % of control where 0% means no effect; nearly all actives have a fitted effect of over 45% in size
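H1299 (p53-null), stable ts p53-A138V + BP100-Luc; 1000 cells/well, Opti-MEM/10% FBS; cpd 4 pt, 1:5; 24 h, 37 deg C, 5% CO2; detection reagent 10 min RT; luminescence.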
ELG1 genotox: induces genotoxicity in HEK293T cells with luciferase-tagged ELG1. HEK293T ELG1-luciferase reporter, luminescence, 16 h. Potency, µM (doses to about 46 µM), for the others: at the highest dose activity change, positive = activation, most hits filed as activators. 330,000 tested, 1.3% active; further: % of control where 0% means no effect; nearly all actives have a fitted effect of over 60% in size
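Genotoxic stress is detected as increased luminescence from luciferase-tagged ELG1 in HEK293T cells, measured with ONE-Glo after a 16 hr treatment at 37 °C.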
Rab9 promoter act: activators of Rab9 promoter; 320,000 tested, 2.8% active; Huh7 Rab9 promoter-luciferase reporter, luminescence, 24 h; Potency, µM (titrated, usually from 9.22 µM), for inactives: top-dose activation, negative = inhibition, most hits filed as activators; further: % of control where 0% means no effect; nearly all actives have a fitted effect of over 60% in size
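Luciferase signal after 10 min detection reagent at ambient indicates Rab9 promoter upregulation; stably transfected Huh7 cells were treated 24 h with compound in DMSO at 37 °C, 5% CO2.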
SMN2 splice up: SMN2 splice variant enhancement | HEK293 SMN2-luciferase splicing reporter, luminescence, 30-36 h | Potency, µM (highest dose often 46.1 µM), without a hit: at the top dose activity change, positive = activation, actives largely listed as activators | 210,000 tested, 2.8% active | AID 1458; further: % of control where 0% means no effect; nearly all actives have a fitted effect of over 55% in size
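HEK293 cells carry an SMN2 […]–luciferase reporter in which exon 7 inclusion puts luciferase in frame. Cells were plated 10-12 h before compound addition, then incubated 30-36 h at 37C. ONE-Glo luminescence was read; sodium butyrate at 4.5 mM final served as control.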
NPC1 prom act: activators of NPC1 promoter; Potency, µM (doses to about 9.22 µM), inactives show at the top dose activation, usual class: activators; 320,000 tested, 2.4% active; Huh7 NPC1 promoter luciferase reporter, 24 h; further: % of control where 0% means no effect; nearly all actives have a fitted effect of over 60% in size
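Huh7 reporter cells (NPC1 promoter driving luciferase) are dosed with compound for 24 h at 37 °C, 5% CO2; luciferase detection reagent is then added and luminescence measured after 10 min at ambient temperature.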
* hit, by the source's call; u = inconclusive; x = no result shown; [ ] = remark or other dose. In the library only some 7.4% were active in any assay of this set; here they are far more common. The call rests on the fitted dose curve; in most records, active means well fitted curve in the direction sought with a large enough effect; inconclusive means small, poorly fitted or top-dose-only effect, or another doubt; inactive means no such curve, though single readings can be large; an effect the other way counts as inactive or inconclusive. Potency means the concentration at half of the fitted maximal effect.

SMILES	FLuc counter	p53 reactivation	ELG1 genotox	Rab9 promoter act	SMN2 splice up	NPC1 prom act
Cc1nc2c3cccnc3nn2c(C)c1CCC(=O)NCc1ccccc1Cl	-8.9%	x	x	x	6.7%	x
O=C(OCC(=O)N1CCOCC1)c1ccccc1OCc1ccccc1	23.9µM*	5.7%	0.6%	-4.4%	x	-1.1%
O=C(Nc1cccc2cccnc12)c1ccc(F)cc1	15.1µM*	x	x	x	x	x
NS(=O)(=O)c1ccc(N/N=C/c2cn(-c3ccccc3)nc2-c2ccccc2)c([N+](=O)[O-])c1	-1.9%	-8.8%	16.0%	-47.7%	-83.4%	-28.8%
O=C1C(=C2SCCCS2)CC/C1=C\c1ccc(F)cc1	0.0675µM*	-1.9%	u	u	-78.5%	u
Cc1ccccc1Cn1nnc(C(=O)Nc2ccc3c(c2)OCCO3)c1N	3.01µM*	u	18.5%	1.78µM*	x	2.82µM*
Cn1nnnc1SCc1cccc(CSc2nnnn2C)n1	7.0%	-3.8%	u	5.4%	13.6%	0.6%
COc1ccc2c(c1)N(CC[C@H]1CCCCN1C)c1ccccc1S2	x	x	x	x	-16.2%[9.22 µM]	x
O=C(CSc1nnc(-c2cccs2)n1Cc1ccco1)Nc1ccc2c(c1)OCO2	0.7%	-0.4%	-4.9%	-2.4%	-20.0%	-1.1%
O=C(/C=C/c1ccccc1)CC(=O)c1ccccc1O	15.1µM*	25.6%	u	u	x	25.7%
CCCc1ccc2oc(C(=O)N(C)Cc3ccn[nH]3)c(C)c2c1	15.1µM*	u	18.3µM*	u	x	u
O=c1c2ccccc2nc(N/N=C/c2c(O)ccc3ccccc23)n1O	1.9µM*	17.9%	-0.3%	-30.5%	-74.2%	-20.5%
Cc1ccc(C)c(N2CCN(c3ncnc4c3cnn4-c3ccccc3)CC2)c1	-5.2%	-1.9%	-1.8%	0.1%	-17.8%	2.3%
C/C(=C\C(=O)c1cccnc1)Nc1ccc(O)cc1	16.9µM*	u	16.4µM*	u	26.8%	u
Cc1cc(C)n(-c2ccc(C(=O)Nc3sccc3C(N)=O)cc2)n1	6.75µM*	u	u	u	12.6µM*	u
CCN1C(=O)C(Cc2nc3ccccc3c(=O)n2-c2cccc(C)c2)c2ccccc21 (centres undefined)	-7.2%	x	x	x	11.0%	x
CCCCNC(=O)C(c1ccc(OCC(=O)OC)c(C(=O)OC)c1)N(CCc1ccccn1)C(=O)CCCCCN1C(=O)NC(c2ccc(-c3ccccc3)cc2)C(C(=O)OCc2ccccc2)=C1C (centres undefined)	x	x	x	x	-11.2%	x
c1ccc2oc(SCc3cn4ccccc4n3)nc2c1	9.53µM*	x	4.61µM*	1.12µM*	14.1µM*	1.41µM*
Fc1ccccc1/C=N/Nc1ncnc2nc[nH]c12	u	u	20.6µM*	23.5%	12.6µM*	29.3%
O=C(Oc1ccc(-c2cn3c(n2)SCC3)cc1)c1ccccc1	u	4.6%	18.4µM*	0.7%	u	0.3%
O=S(=O)(NC(=S)c1ccccc1)c1ccc(F)cc1	3.2%	7.1%	-6.4%	-0.5%	x	-1.4%
O=C(COc1ccc(Cl)cc1Cl)N1CCCN(C(=O)COc2ccc(Cl)cc2Cl)CC1	-9.2%	-1.2%	-12.4%	-2.2%	-34.1%	-1.6%
CCc1ccc(-n2nc(CO)c(C(=O)NCc3cccnc3)n2)cc1	u	x	x	x	-44.9%	x
Cc1nn(-c2ccccc2)c(Cl)c1/C=N/Nc1nc2ccccc2[nH]1	0.477µM*	x	2.59µM*	0.447µM*	x	0.562µM*
CCOC(=O)CNC(=O)Cn1nc(N2CCN(c3ccccc3)CC2)ccc1=O	-5.3%	x	x	x	x	x
SMILES	FLuc counter	p53 reactivation	ELG1 genotox	Rab9 promoter act	SMN2 splice up	NPC1 prom act
O=S(=O)(c1cc(-c2nc3ccccc3s2)ccc1Cl)N1CCOCC1	-8.7%	-4.2%	-5.2%	1.4%	-21.5%	-5.5%
c1ccc2c3c(cc(N4CCOCC4)c2c1)OC1(N2CCOCC2)CCCCC1O3 (centres undefined)	0.2%	-25.9%	-14.8%	3.2%	22.4µM*	0.6%
CCOc1ccccc1/C=C/c1nc2ccccc2[nH]c1=O	-9.7%	-47.9%	4.5%	3.98µM*	x	3.16µM*
COC(=O)Cn1c(SCc2ccccc2)nc2ccccc21	15.1µM*	24.2%	u	11.7%	12.5%	21.7%
CSc1nc2ccc(NC(=O)c3ccc(F)c(F)c3)cc2s1	u	4.8%	u	u	15.8µM*	u
Cn1c(CN2CCCCC2)nc2cc(NC(=O)c3cccs3)ccc21	u	25.1%	14.2%	-2.9%	-40.0%	4.4%
COc1cc(OC)c2c(=O)c(-c3ccccc3)coc2c1	x	x	x	x	11.2µM*	x
O=C(O)COc1ccccc1/C=N/NC(=O)Cc1ccccc1	-6.0%	u	-1.3%	4.6%	x	0.8%
CCN(CCn1cccn1)C(=O)c1cc(COc2ccc(F)cc2Cl)on1	u	-0.3%	-0.2%	-3.0%	-7.5%	-0.8%
N#Cc1ccccc1Cn1c(=O)n(-c2ccc(F)c(Cl)c2)c(=O)c2sccc21	-4.4%	x	x	x	5.9%	x
COc1ccc(NC(=O)c2cc(-c3ccc4c(c3)OCO4)on2)cc1	-8.0%	1.2%	2.8%	-2.0%	x	-1.3%
CC(=O)Nc1ccc(/C=N/NC(=O)c2cc(-c3ccco3)nc3ccccc23)cc1	2.13µM*	0.2%	3.2%	3.1%	x	2.7%
CCCCS(=O)(=O)Nc1ccc2c(c1)ncn2C1CCCCC1	-7.8%	1.2%	-1.8%	-3.9%	-20.4%	5.2%
CCOc1ccc2nc(/N=C/c3c(C)[nH]n(-c4ccccc4)c3=O)sc2c1	6.75µM*	8.7%	u	u	22.4µM*	u
COc1ccc(C(=O)c2ccc(O)cc2)c(O)c1O	x	x	x	x	6.1%	x
Cc1ccc(CCNC(=O)CCCn2c(=O)c3cccn3c3ccc(F)cc32)cc1	-5.1%	x	x	x	x	x
CCC(=O)NC(=S)Nc1ccc(Cl)cn1	-13.5%	3.3%	3.2%	1.4%	27.2%	0.1%
COc1ccc(/C=N/N(C)c2cc(=O)n(C)c(=O)[nH]2)cc1OC	16.9µM*	0.1%	u	4.8%	9.6%	-0.4%
COc1ccc(C(=O)C(OC(=O)c2ccccc2Cl)c2ccccc2)cc1 (centres undefined)	13.5µM*	u	u	3.98µM*	64.8%	u
Cc1ccc(-n2nc3c(N4CCCC(C(=O)NCCc5ccccc5)C4)nnc(C)c3c2C)cc1 (centres undefined)	1.0%	x	x	x	x	x
CN(C)C(=O)c1ccc(NC(=O)COC(=O)/C=C/c2cccs2)cc1	1.9%	-2.1%	-2.4%	0.2%	x	4.1%
COc1cc(OC)c(OC)cc1/C=C/c1cc(C(=O)O)c2ccccc2n1	10.7µM*	-3.3%	2.7%	-8.4%	-8.5%	-1.2%
O=C(c1ccc2nc(Cc3cccc(Cl)c3)oc2c1)N1CCOCC1	16.9µM*	23.2%	u	u	x	u
COc1ccc(C(=O)Nc2nc(-c3cccs3)cs2)cc1	6.75µM*	x	x	x	-34.4%	x
Cc1ccc(C)c(S(=O)(=O)c2cn(Cc3ccccc3)c3cc(F)c(F)cc3c2=O)c1	-2.9%	x	x	x	-17.7%	x
